Assay in all cases: yeast three-hybrid, YBZ-1, SC-Leu-His + 0.5 mM 3-AT, 4 days
Conditions in all cases: tags: N-Gal4 AD-HA kept; label: inside an RPR1-promoter hybrid RNA with tandem MS2 sites; ssRNA

In assay [1] the target is PUM1 PUF domain R4-DHQ (Homo sapiens, UniProt Q14671 828-1176, N971D). In outline: (§1)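 A centromeric plasmid in strain YBZ-1 co-expressed Pumilio-1 PUF domain libraries, randomized at the three base-contacting residues of each repeat, with matching RNA elements; the strain carries a LexA–MS2 coat fusion and a HIS3 reporter. After four days on SC-Leu (input) or SC-Leu-His + 0.5 mM 3-AT (selection), the repeat regions were PCR-amplified and Illumina-sequenced. The interaction score is the log change in variant frequency from input to selection, using log2 and a pseudocount of 1 where absent.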
Sequence of PUM1 PUF domain R4-DHQ (Q14671 828-1176 N971D): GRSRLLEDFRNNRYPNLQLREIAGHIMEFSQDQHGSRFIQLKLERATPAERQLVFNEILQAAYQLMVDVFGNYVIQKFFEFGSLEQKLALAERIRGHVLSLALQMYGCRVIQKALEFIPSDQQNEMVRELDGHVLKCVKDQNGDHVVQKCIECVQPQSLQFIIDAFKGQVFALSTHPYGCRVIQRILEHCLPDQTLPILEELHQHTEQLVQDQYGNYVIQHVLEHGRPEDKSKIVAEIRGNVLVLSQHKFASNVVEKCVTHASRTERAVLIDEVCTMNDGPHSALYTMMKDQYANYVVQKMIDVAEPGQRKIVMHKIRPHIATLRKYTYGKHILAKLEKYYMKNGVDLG

Assay [2] has as its target PUM1 PUF domain R4-CRG (Homo sapiens, UniProt Q14671 828-1176, N971C;H972R;Q975G). In outline: as §1
In assay [3] the target is PUM1 PUF domain R4-HNL (Homo sapiens, UniProt Q14671 828-1176, N971H;H972N;Q975L). In outline: as §1
Sequence of PUM1 PUF domain R4-HNL (Q14671 828-1176 N971H/H972N/Q975L): as the sequence (Q14671 828-1176 N971D) above, with D144H, H145N, Q148L counted along it
Assay [4] concerns the target PUM1 PUF domain R5-LYS (Homo sapiens, UniProt Q14671 828-1176, C1007L;R1008Y;Q1011S). In outline:
as §1

Assay [5] deals with PUM1 PUF domain R4-VGY (Homo sapiens, UniProt Q14671 828-1176, N971V;H972G;Q975Y). In outline: as §1
Sequence of PUM1 PUF domain R4-VGY (Q14671 828-1176 N971V/H972G/Q975Y): as the sequence (Q14671 828-1176 N971D) above, with D144V, H145G, Q148Y counted along it
For assay [6], the target named is PUM1 PUF domain R5-PLD (Homo sapiens, UniProt Q14671 828-1176, C1007P;R1008L;Q1011D). In outline:
as §1

Assay [7] has as its target PUM1 PUF domain R8-GFR (Homo sapiens, UniProt Q14671 828-1176, N1122G;Y1123F;Q1126R). In outline: as §1
Assay [8] deals with PUM1 PUF domain R3-LYE (Homo sapiens, UniProt Q14671 828-1176, C935L;R936Y;Q939E). In outline: as §1
Assay [9] has as its target PUM1 PUF domain R5-SRV (Homo sapiens, UniProt Q14671 828-1176, C1007S;Q1011V). In outline:
as §1

Assay [10] addresses PUM1 PUF domain R5-GVQ (Homo sapiens, UniProt Q14671 828-1176, C1007G;R1008V). In outline:
as §1

The target in assay [11] is PUM1 PUF domain R5-KPV (Homo sapiens, UniProt Q14671 828-1176, C1007K;R1008P;Q1011V). In outline: as §1
For assay [12], the target named is PUM1 PUF domain R5-ESE (Homo sapiens, UniProt Q14671 828-1176, C1007E;R1008S;Q1011E). In outline:
as §1

In assay [13] the target is PUM1 PUF domain R1-KYQ (Homo sapiens, UniProt Q14671 828-1176, S863K;R864Y). In outline: as §1
Sequence of PUM1 PUF domain R1-KYQ (Q14671 828-1176 S863K/R864Y): as the sequence (Q14671 828-1176 N971D) above, with S36K, R37Y, D144N counted along it
The target of assay [14] is T1, PUM1 PUF domain R6-LFG (Homo sapiens, UniProt Q14671 828-1176, N1043L;Y1044F;Q1047G).
T1 sequence: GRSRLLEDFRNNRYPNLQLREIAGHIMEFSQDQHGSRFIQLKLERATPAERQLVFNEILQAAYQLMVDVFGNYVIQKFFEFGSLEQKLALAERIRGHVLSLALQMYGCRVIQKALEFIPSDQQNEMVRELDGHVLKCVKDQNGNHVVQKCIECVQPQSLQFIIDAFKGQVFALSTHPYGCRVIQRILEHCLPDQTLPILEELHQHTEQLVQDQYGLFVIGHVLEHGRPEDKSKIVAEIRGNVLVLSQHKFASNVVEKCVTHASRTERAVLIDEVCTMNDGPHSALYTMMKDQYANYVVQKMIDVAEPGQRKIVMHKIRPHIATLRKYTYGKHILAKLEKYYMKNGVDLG
In outline:
as §1

The target in assay [15] is PUM1 PUF domain R3-WFS (Homo sapiens, UniProt Q14671 828-1176, C935W;R936F;Q939S). In outline: as §1

We go through ten sequences from PMC8384837, “Expanding the binding specificity for RNA recognition by a PUF domain”.

Sequence of PUM1 PUF domain R5-LYS (Q14671 828-1176 C1007L/R1008Y/Q1011S): as the sequence (Q14671 828-1176 N971D) above, with D144N, C180L, R181Y, Q184S counted along it
Sequence of PUM1 PUF domain R5-GVQ (Q14671 828-1176 C1007G/R1008V): as the sequence (Q14671 828-1176 N971D) above, with D144N, C180G, R181V counted along it
Sequence of PUM1 PUF domain R4-CRG (Q14671 828-1176 N971C/H972R/Q975G): as the sequence (Q14671 828-1176 N971D) above, with D144C, H145R, Q148G counted along it
Sequence of PUM1 PUF domain R5-ESE (Q14671 828-1176 C1007E/R1008S/Q1011E): as the sequence (Q14671 828-1176 N971D) above, with D144N, C180E, R181S, Q184E counted along it

With “GGCUAGAACUAGUGGAUCCCCCGGCGCCCGGCGGCUCGAGCCCGGGUAAGUGUAUAUAGUCUGCAUGCCGCCGGGCGCCAUGCCUGCAGGUCGACUCUAGAAAACAUG”, the binding signal in [1] is 5.32 log2 enrichment (interaction score); in [2], 1.29 log2 enrichment (interaction score); in [3] it was 3.45 log2 enrichment (interaction score).

“GGCUAGAACUAGUGGAUCCCCCGGCGCCCGGCGGCUCGAGCCCGGGUAAGUGUACAUAGUCUGCAUGCCGCCGGGCGCCAUGCCUGCAGGUCGACUCUAGAAAACAUG”: the binding signal in assay [1] is 2.4 log2 enrichment (interaction score); in [3], 2.04 log2 enrichment (interaction score).

As for “GGCUAGAACUAGUGGAUCCCCCGGCGCCCGGCGGCUCGAGCCCGGGUAAGUGUAAAUAGUCUGCAUGCCGCCGGGCGCCAUGCCUGCAGGUCGACUCUAGAAAACAUG”, the binding signal in assay [2] is 4.02 log2 enrichment (interaction score); in [4], 3.11 log2 enrichment (interaction score); in [5], 2.38 log2 enrichment (interaction score); in [6], 2.61 log2 enrichment (interaction score); in assay [7], 4.66 log2 enrichment (interaction score); in [8] it was 3.76 log2 enrichment (interaction score). Further, in assay [9], the binding signal was 0.54 log2 enrichment (interaction score).

Turning to “GGCUAGAACUAGUGGAUCCCCCGGCGCCCGGCGGCUCGAGCCCGGGUAAGUGUUAAUAGUCUGCAUGCCGCCGGGCGCCAUGCCUGCAGGUCGACUCUAGAAAACAUG”, the binding signal was 3.82 log2 enrichment (interaction score) in assay [4], 2.71 log2 enrichment (interaction score) in assay [10] and 1.4 log2 enrichment (interaction score) in assay [11].

Regarding “GGCUAGAACUAGUGGAUCCCCCGGCGCCCGGCGGCUCGAGCCCGGGUAAGUGUGAAUAGUCUGCAUGCCGCCGGGCGCCAUGCCUGCAGGUCGACUCUAGAAAACAUG”, the binding signal was 2.24 log2 enrichment (interaction score) in assay [10], 2.77 log2 enrichment (interaction score) in assay [12] and 2.79 log2 enrichment (interaction score) in assay [9].

Regarding “GGCUAGAACUAGUGGAUCCCCCGGCGCCCGGCGGCUCGAGCCCGGGUAAGUGUAAAUCGUCUGCAUGCCGCCGGGCGCCAUGCCUGCAGGUCGACUCUAGAAAACAUG”, the binding signal in assay [13] is 4.96 log2 enrichment (interaction score).

“GGCUAGAACUAGUGGAUCCCCCGGCGCCCGGCGGCUCGAGCCCGGGUAAGUGUCAAUAGUCUGCAUGCCGCCGGGCGCCAUGCCUGCAGGUCGACUCUAGAAAACAUG”: in [11], the binding signal was 3.85 log2 enrichment (interaction score).

Take “GGCUAGAACUAGUGGAUCCCCCGGCGCCCGGCGGCUCGAGCCCGGGUAAGUGAAAAUAGUCUGCAUGCCGCCGGGCGCCAUGCCUGCAGGUCGACUCUAGAAAACAUG”: the binding signal in [14] is 5.7 log2 enrichment (interaction score).

“GGCUAGAACUAGUGGAUCCCCCGGCGCCCGGCGGCUCGAGCCCGGGUAAGUGUAAUUAGUCUGCAUGCCGCCGGGCGCCAUGCCUGCAGGUCGACUCUAGAAAACAUG”: the binding signal in assay [15] is 2.63 log2 enrichment (interaction score).

Take “GGCUAGAACUAGUGGAUCCCCCGGCGCCCGGCGGCUCGAGCCCGGGUAAGCGUAAAUAGUCUGCAUGCCGCCGGGCGCCAUGCCUGCAGGUCGACUCUAGAAAACAUG”: in assay [7], the binding signal is 4.51 log2 enrichment (interaction score).
